In PubChem BioAssay AID2284377 (EPA ToxCast):
Records with an inconclusive call do not appear. Active and inactive are the calls of the source. The calls were made as follows: active = hit-call score of the fitted dose curve at least 0.9, where 1 is the maximum; inconclusive = response in the unintended direction; inactive = score below 0.9.

The molecules below were run against Estrogen receptor (Homo sapiens) (UniProt P03372) (assay: ERF_TW_NR_COA_hESR1: Eurofins (ERF) Nuclear Receptor (NR) Functional Coactivator Assay for human Estrogen Receptor alpha (ERa) Agonism).
Estrogen receptor (Homo sapiens), sequence (P03372 whole entry, looked up): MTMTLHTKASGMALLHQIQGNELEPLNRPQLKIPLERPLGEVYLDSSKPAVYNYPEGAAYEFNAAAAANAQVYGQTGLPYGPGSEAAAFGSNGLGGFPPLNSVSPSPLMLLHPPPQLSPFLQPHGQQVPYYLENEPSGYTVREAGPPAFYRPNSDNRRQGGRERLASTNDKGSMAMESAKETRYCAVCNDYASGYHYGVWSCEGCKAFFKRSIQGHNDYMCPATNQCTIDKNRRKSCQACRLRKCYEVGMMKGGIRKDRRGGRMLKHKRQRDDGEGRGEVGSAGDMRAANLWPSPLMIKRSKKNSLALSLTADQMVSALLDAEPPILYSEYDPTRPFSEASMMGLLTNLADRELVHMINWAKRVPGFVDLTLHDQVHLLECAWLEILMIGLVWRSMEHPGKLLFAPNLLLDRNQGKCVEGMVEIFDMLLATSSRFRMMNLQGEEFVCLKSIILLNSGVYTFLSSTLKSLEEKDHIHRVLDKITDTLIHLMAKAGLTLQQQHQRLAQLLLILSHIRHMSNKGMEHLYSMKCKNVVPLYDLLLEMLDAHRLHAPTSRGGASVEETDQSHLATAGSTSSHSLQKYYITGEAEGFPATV
Procedure: ERF_TW_NR_COA_hESR1 is a biochemical, single-readout assay that uses extracted gene-proteins in a cell-free assay. Measurements were taken 0.16 hours after chemical dosing in a 96-well plate. See ERalpha Human Estrogen NHR Functional Agonist Coactivator Assay, Panlabs.ERF_TW_NR_COA_hESR1 is an assay component calculated from the ERF_TW_NR_COA_hESR1 assay. It is designed to measure FRET using a type of binding reporter as detected by fluorescence intensity of estriol with fluorimetry technology.Data from the assay component ERF_TW_NR_COA_hESR1 was analyzed at the assay endpoint, ERF_TW_NR_COA_hESR1, in the positive analysis fitting direction relative to DMSO as the negative control and baseline of activity. Using a type of binding reporter, gain-of-signal activity can be used to understand changes in binding as they relate to gene ESR1. To generalize the intended target to other relatable targets, this assay endpoint is annotated to the nuclear receptor intended target family, where the subfamily is steroid.
Test compound and/or vehicle is incubated with the 7 nM estrogen receptor alpha (ERalpha)-LBD and coactivator peptide for 10 minutes at RT. Determination of the amount of complex formed is read spectrofluorimetrically at 520 nm/490 nm. Test compound-induced increase fluorescence by 50 percent or more (>/=50%) relative to the 1 uM Estriol response indicates possible ERalpha receptor agonist activity.

Row | SMILES | AC50 | outcome
1 | OCC(F)(F)C(F)(F)C(F)(F)C(F)(F)C(F)(F)C(F)(F)C(F)(F)C(F)(F)CO | 0.467 µM (active) | 
2 | O=P(O)(O)OCCC(F)(F)C(F)(F)C(F)(F)C(F)(F)C(F)(F)C(F)(F)F | 9.12 µM (active) | 
3 | O=C(CC(=O)C(F)(F)C(F)(F)C(F)(F)F)c1cccs1 |  | inactive
4 | FC(F)(F)C(F)(F)C(F)(F)C(F)(F)C(F)(F)C(F)(F)I | 4.11 µM (active) | 
5 | N=C(N)C(F)(F)C(F)(F)C(F)(F)C(F)(F)C(F)(F)C(F)(F)C(F)(F)F |  | inactive
6 | OCCCC(F)(F)C(F)(F)C(F)(F)C(F)(F)C(F)(F)C(F)(F)C(F)(F)F | 43.3 µM (active) | 
7 | OCCC(F)(F)C(F)(F)C(F)(F)C(F)(F)C(F)(F)C(F)(F)C(F)(F)C(F)(F)F |  | inactive
8 | OCC(F)(F)C(F)(F)C(F)(F)C(F)(F)C(F)(F)C(F)(F)CO | 1.53 µM (active) | 
9 | OCCC(F)(F)C(F)(F)C(F)(F)C(F)(F)C(F)(F)C(F)(F)F | 50.2 µM (active) | 
10 | C=CC(=O)OCC(F)(F)C(F)(F)C(F)(F)C(F)(F)C(F)(F)C(F)(F)C(F)(F)C(F)F | 37.5 µM (active) | 
11 | FC(F)(I)C(F)(F)C(F)(F)C(F)(F)C(F)(F)C(F)(F)I | 7.81 µM (active) | 
12 | FC(F)(I)C(F)(F)C(F)(F)C(F)(F)I |  | inactive
13 | NC(=O)C(F)(F)C(F)(F)C(F)(F)C(F)(F)C(F)(F)C(F)(F)C(F)(F)F |  | inactive
